Laboratory results as given in PubChem BioAssay AID686997 (Broad Institute, 2013).
Potency and affinity values are given separately. Unmarked numbers belong to inactive results.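 The calls were made as follows: active = compound lowering the viability signal whose fitted half-maximal dose is at most twice its top tested dose; inconclusive = flat curve with 30 to 70% inhibition, or poor fit; inactive = the rest.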

assay: PubChem AID 686997; conditions: C. neoformans growth, alamar blue, 72 h (sorbitol counter-screen); series mostly up to 35 µM; activity change, negative = inhibition: at the top concentration

Row | Compound | activity change, negative = inhibition
1 | Cc1cc(C(=O)NC(=S)Nc2ccccc2N2CCOCC2)ccc1[N+](=O)[O-] | 3.41%
2 | COc1ccccc1NC(=S)NCc1ccc(Cl)cc1 | 1.84%
3 | CCCCNC(=S)N/N=C/c1ccc(C#N)cc1 | -5.24%
4 | CC(C)CC1(C)N=C(c2ccccc2)C(=S)N1 (stereo not drawn) | 8.07%
5 | O=C(NC(=S)Nc1ccccc1N1CCCC1)c1ccc([N+](=O)[O-])cc1 | -3.51%
6 | S=C(NCCCc1ccccc1)Nc1ccccc1 | 10.1%
7 | COC(=O)C1=C(C)N(Cc2ccc(F)cc2)C(=S)NC1c1ccc(F)cc1 (stereo not drawn) | 17.6% [at 16 µM]
8 | CCCCN1C(=S)NC[C@@H]1Cc1ccccc1 | 2.5%
9 | CO[C@H]1CN(C)C(=O)c2cc(NC(=O)C3CC3)ccc2OC[C@@H](C)N(Cc2cncnc2)C[C@H]1C | 8.68%
10 | O=C(NC(=S)Nc1cccc(F)c1)c1cccc([N+](=O)[O-])c1 | 7.08%
11 | O=C(NC(=S)Nc1cc(Cl)ccc1N1CCOCC1)c1ccccc1[N+](=O)[O-] | 9.06%
12 | COC(=O)C1=C(C)N(Cc2ccccc2)C(=S)N[C@H]1c1cccc(F)c1 | -1.98%
13 | S=C(NCc1ccccc1)NCC1COc2ccccc2O1 (stereo not drawn) | -4.42%
14 | COc1ccccc1NC(=S)NCc1ccccc1Cl | 7.46%
15 | Fc1ccccc1NC(=S)NN(Cc1ccccc1)c1ccccc1 | -2.68%
16 | CCc1ccc(C(=O)NC(=S)NCc2cccnc2)cc1 | 7.29%
17 | COc1ccccc1CNC(=S)NCc1ccc(Cl)cc1 | -4.87%

Row | Compound | activity change, negative = inhibition
18 | COc1cccc(NC(=S)NC(=O)Cc2ccc(Cl)cc2)c1 | 7.7%
19 | CCc1nc(N2CCCCC2C)c2oc3ccccc3c2n1 (stereo not drawn) | 9.52%
20 | O=C(NC(=S)Nc1ccccc1N1CCCC1)c1ccccc1[N+](=O)[O-] | 3.81%
21 | O=C(NCCN1CCCCC1)[C@H]1N[C@H]2c3ccc(-c4ccncc4)c(=O)n3C[C@H]2[C@@H]1CO | 13.6%
22 | COc1ccc(CNC(=S)NCc2ccc(OC(C)C)cc2)cc1 | 1.25%
23 | CCc1ccc(C(C)NC(=S)NCc2ccc(F)cc2)cc1 (stereo not drawn) | 4.02%
24 | Fc1ccccc1NC(=S)NCCc1cccc(Cl)c1 | -1.31%
25 | Cc1ccc(C)c(NC(=O)C2(C)CCCN2C(=O)C(C)C)c1 (stereo not drawn) | 13.8% [at 56 µM]
26 | CCOC(=O)NC(=S)Nc1ccc(C(C)(C)C)cc1 | -8.87%
27 | O=C(NC(=S)NCC1COc2ccccc2O1)c1ccc(Cl)cc1 (stereo not drawn) | 16.9% [at 46 µM]
28 | O=C(Cc1ccccc1)N[C@H]1C=C[C@@H](CC(=O)N2CCOCC2)O[C@@H]1CO | 15.1%
29 | Cc1ccc(C(=O)NC(=S)Nc2ccc(N3CCOCC3)cc2)cc1 | 9.23%
30 | COC(=O)C1=C(C)N(CC(C)C)C(=S)NC1c1cccc(F)c1 (stereo not drawn) | 4.94% [at 42 µM]
31 | COc1ccc(NC(=S)NCc2ccc(Cl)cc2)c(OC)c1 | 8.07%
32 | O=C(NC(=S)Nc1ccccc1N1CCOCC1)c1cccc([N+](=O)[O-])c1 | 5.09%
33 | O=C(NC(=S)Nc1ccc(Br)cc1)C1CCC1 | 1.92%
